The record followed here is PubChem BioAssay.

The nature of assay [1]: reducers of endogenous Her2 protein level, primary screen, SKBR3 breast tumor cells, AlphaScreen, ATP viability (AID 461;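 active means Her2 level under about 52% in both replicate screens, with viability over 70% of control, limit read from the data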;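 on Her2 level: lower value means less Her2 protein in the cells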;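 on viability: percent of carrier control wells set as 100% viability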). The following applies: 18-24 h, measured here: SKBR3 viability, ATP luminescence, at 10 µM. On the technique in general: In Alpha technology, singlet oxygen from a donor bead excites a nearby acceptor bead.
Assay [2] deals with Receptor tyrosine-protein kinase erbB-2 (Homo sapiens) (UniProt P04626). Described as above. The following applies: 18-24 h, at 10 µM, stronger effect = lower value.
Sequence of Receptor tyrosine-protein kinase erbB-2 (Homo sapiens) (P04626 whole entry, looked up): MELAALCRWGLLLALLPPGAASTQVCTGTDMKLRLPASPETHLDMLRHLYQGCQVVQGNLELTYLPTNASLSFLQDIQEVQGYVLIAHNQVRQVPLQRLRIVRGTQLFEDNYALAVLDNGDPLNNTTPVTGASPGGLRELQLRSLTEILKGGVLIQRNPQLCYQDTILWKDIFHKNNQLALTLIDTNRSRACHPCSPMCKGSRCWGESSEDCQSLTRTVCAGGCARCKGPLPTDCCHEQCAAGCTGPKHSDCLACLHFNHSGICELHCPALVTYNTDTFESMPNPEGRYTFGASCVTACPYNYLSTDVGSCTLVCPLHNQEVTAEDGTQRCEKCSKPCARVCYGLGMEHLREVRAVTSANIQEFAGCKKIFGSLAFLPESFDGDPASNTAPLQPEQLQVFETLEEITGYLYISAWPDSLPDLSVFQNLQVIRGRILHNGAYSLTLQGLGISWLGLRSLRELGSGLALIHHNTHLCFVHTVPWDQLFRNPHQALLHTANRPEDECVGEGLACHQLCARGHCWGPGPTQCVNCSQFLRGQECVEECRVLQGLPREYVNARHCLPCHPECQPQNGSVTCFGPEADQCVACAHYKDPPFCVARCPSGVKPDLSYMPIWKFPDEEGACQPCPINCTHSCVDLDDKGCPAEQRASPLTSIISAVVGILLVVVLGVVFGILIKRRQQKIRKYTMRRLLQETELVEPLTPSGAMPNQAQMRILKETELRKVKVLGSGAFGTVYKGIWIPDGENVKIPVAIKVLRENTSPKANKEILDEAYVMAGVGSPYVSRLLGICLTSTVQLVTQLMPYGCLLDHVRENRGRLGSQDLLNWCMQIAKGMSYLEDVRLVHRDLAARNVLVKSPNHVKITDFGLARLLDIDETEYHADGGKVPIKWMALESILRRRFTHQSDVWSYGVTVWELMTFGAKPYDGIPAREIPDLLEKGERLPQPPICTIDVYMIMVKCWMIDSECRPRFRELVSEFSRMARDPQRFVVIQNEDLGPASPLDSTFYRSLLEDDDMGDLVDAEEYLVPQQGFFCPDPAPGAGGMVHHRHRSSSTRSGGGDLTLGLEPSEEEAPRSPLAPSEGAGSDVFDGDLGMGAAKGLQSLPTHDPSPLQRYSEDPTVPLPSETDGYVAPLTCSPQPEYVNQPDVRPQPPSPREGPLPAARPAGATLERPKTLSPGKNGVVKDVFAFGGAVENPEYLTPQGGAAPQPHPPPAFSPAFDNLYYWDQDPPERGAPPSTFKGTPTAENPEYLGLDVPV
Assay [3] is described as follows: SK-BR-3 cell growth inhibitors, pilot screen, 24 h, human (AID 572;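 active means viability at or below 10% of carrier control in both of two separate runs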;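 further: compound exposure lasted between 18 and 24 h rather than exactly 24 h; 100% = carrier-treated control wells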). The following applies: SK-BR-3 viability, CellTiter-Glo luminescence, at 10 µM, stronger effect = lower value. For orientation: ATP-based viability assays read luminescence as a measure of living cells.
The nature of assay [4]: HUVEC growth inhibition – cell-based, human, primary screen (AID 575;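 active means viability at or below 30% in both replicate assays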;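 further: 100% = median of untreated cell wells with 0.1% DMSO on each plate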). The note with it: HUVEC proliferation, CellTiter-Glo luminescence, 72 h; at 10 µM; stronger effect = lower value.
Assay [5] in a line: growth inhibitors of H69AR lung tumor, primary screen, human, duplicate replicates (AID 580;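 active means viability at or under a set limit in both replicates, limit being median viability minus 3 SD, cut at about 48% in these data, passing the limit was not always enough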;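 further: 100% = mean luminescence of untreated wells and 0% = no signal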). The note with it: H69AR lung tumor cells viability, ATP luminescence, 72 h; at 10 µM; stronger effect = lower value.
Assay [6] in a line: reversal of MRP1-mediated doxorubicin resistance, pilot screen, H69AR cells, doxorubicin co-treatment (AID 601;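 active means viability loss from added drug above about 55%, and viability with drug at most 40%, in both replicates, limit read from the data, passing the limit was not always enough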). The note with it: CellTiter-Glo, 72 h, at 10 µM; for differential viability (reversal): stronger effect = higher value.
Assay [7] can be described thus: 384-well plate pilot, post-Golgi transport modulator project, inhibition of yeast transport mutant growth (AID 636; in the data active means inhibition above about 31%). The following applies: absorbance 615 nm, about 18 h, stronger effect = higher value.
A short description of assay [8]: growth suppression of yeast trafficking mutant, preliminary HTS, modulators of trafficking downstream of Golgi apparatus project, 1536-format plate, OD 615 nm (AID 637). The note with it: yeast transport mutant growth, absorbance 615 nm, 18 h; stronger effect = higher value.
A short description of assay [9]: OD615 S. cerevisiae growth inhibition, permissive medium, pilot counter-assay, permissive growth control for S. cerevisiae lifespan shortening project (AID 705;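 active means growth inhibition above 25% in both replicates, a cutoff set 3 SD above the mean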). The note with it: OD615, 24 h, at 10 µM, stronger effect = higher value.
Assay [10] is described as follows: Restrictive medium S. cerevisiae growth inhibition, OD615, pilot screen of yeast lifespan reduction project, restrictive growth control (AID 706;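 active means growth inhibition above a set limit, 3 SD over mean compound inhibition, in both replicates, cut at about 43% in these data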;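 further: modified DeaD lifespan yeast strain shifted to restrictive glucose medium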). The following applies: OD615, 48 h, at 10 µM, stronger effect = higher value.
The nature of assay [11]: viability gain of MRP-1-high H69AR cells under doxorubicin, pilot screen, MRP-1 activator project, CellTiter-Glo, duplicate (AID 807;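 active means viability increase at or above a cutoff of the median across tested compounds plus 3 SD, cut at about 8.5% in these data, passing the limit was not always enough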;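 further: compound pretreatment 18-22 h then 72 h combined with doxorubicin; 0% = doxorubicin alone and 100% = vehicle without doxorubicin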). The note with it: H69AR viability with doxorubicin, CellTiter-Glo luminescence; at 10 µM; stronger effect = higher value.
Assay [12] is described as follows: growth suppression of beta-catenin knockout HCT116, pilot screen, human colon tumor cells (AID 823;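 active means cell viability at or below a set limit in both duplicate runs, the limit being the all-compound median minus 4 SD, cut at about 23% in these data, passing the limit was not always enough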;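 further: 0% = wells killed by 20 µM Hyamine and 100% = untreated DMSO cell wells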). The note with it: CellTiter-Glo, 60 h, at 10 µM, stronger effect = lower value.
A short description of assay [13]: growth suppression of PTEN-deleted HCT116, pilot screen, cell-based, HCT116 clonal line, CellTiter-Glo (AID 824;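 active means viability at or below 27.92% in each of two runs, the all-compound median minus 4 SD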;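 further: 0% = 20 µM Hyamine control and 100% = vehicle cell control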). The note with it: 60 h, at 10 µM, stronger effect = lower value.
Assay [14] is described as follows: inhibitors of the yeast RAM network, pilot screen, dse1pr::URA3 reporter, 5-FOA selection (AID 869;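 active means inhibition over a set limit, the all-compound mean plus 3 SD, in both replicate runs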;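 further: 0% = DMSO wells with no growth and 100% = 10 µM 1-NA-PP1 with full growth; RAM network block rescues cells from 5-FOA so hits raise OD615 growth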). The note with it: S. cerevisiae dse1pr::URA3 5-FOA growth, OD615, 2 d; at 10 µM; stronger effect = higher value; strain carries analog-sensitive mutant Cbk1 kinase.
The nature of assay [15]: RAM signaling pathway blockade in yeast – S. cerevisiae, Pdr1DBD-CYC8 efflux-inhibited sensitized strain, primary screen (AID 1298;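 active means RAM network inhibition above 8.4% in each of two replicates, 3 SD over the compound average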;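 further: 0% = DMSO untreated cells without growth and 100% = 10 µM 1-NA-PP1 full growth; higher means more yeast growth rescued from 5-FOA killing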). The note with it: S. cerevisiae cbk1-as DSE1-URA3 strain, 5-FOA growth OD615, 2 d; at 50 µM; stronger effect = higher value.
Where [16] appears, read: H69AR cells + 2 uM doxorubicin, measured here: viability with 2 uM doxorubicin, stronger effect = lower value.
Setting [17] is: H69AR cells, compound alone cytotoxicity.

Results filed as inconclusive are left out. The source made the active and inactive calls. Unless noted, no stated cut-off is given here; in the data, active means inhibition above about 30%; inactive means the rest.

Broadly, the viability is a read-out of living cells in per cent, often relative to untreated cells. As usually defined, the inhibition is the change of the read-out against control, counted positive when it falls. `Cc1cc(NS(=O)(=O)c2ccccc2)no1`: the viability in assay [1] was 114%; in assay [3] it was 114% (inactive); in assay [4], 94.5% (inactive); in assay [5] it was 90.7% (inactive); in assay [6] (setting [16]), 91.7%; in assay [6] (setting [17]) it was 90.7%. Also, the viability was 99.9% (inactive) in assay [12] and 98.5% (inactive) in [13]. Further, the Her2 level in [2] was 115% (inactive). Moreover, the differential viability (reversal) in assay [6] (H69AR cells + 2 uM doxorubicin) is -1.04% (inactive). Also, the inhibition in [7] was -5.33% (inactive); in [8], 2.83% (inactive); in assay [14] it was 1.86% (inactive). Also, the growth inhibition was -14.5% (inactive) in assay [9] and -6.42% (inactive) in assay [10]. Further, the viability increase in [11] was 0.56% (inactive). Also, the RAM network inhibition in assay [15] was 5.41% (inactive).

Take `CCOC(=O)C1=C(C)NC(=O)NC1c1ccc(OCCO)c(OC)c1` (stereo not given): the viability is 92.5% in [1]; 92.5% (inactive) in [3]; 96.6% (inactive) in assay [4]; 92.1% (inactive) in assay [5]; 94.1% in assay [6] (setting [16]); 92.1% in assay [6] (setting [17]). Also, the viability in assay [12] was 102% (inactive); in assay [13], 100% (inactive). Also, in assay [2], the Her2 level was 85% (inactive). In addition, the differential viability (reversal) in assay [6] (H69AR cells + 2 uM doxorubicin) is -1.96% (inactive). The figures for the inhibition in assay [7], in assay [8] and in assay [14] were -6.08% (inactive), -2.3% (inactive) and 1.9% (inactive), respectively. Moreover, the growth inhibition was 1.63% (inactive) in assay [9] and 1.81% (inactive) in assay [10]. Moreover, in [11], the viability increase is -1.65% (inactive). For the same compound, the RAM network inhibition in assay [15] is -1.29% (inactive).

`CCCN1CCN(CCCNC(=O)Cn2ncc3c4ccccc4n(C)c3c2=O)CC1`: the viability was 99% in [1]; 99% (inactive) in assay [3]; 101% (inactive) in assay [4]; 102% (inactive) in assay [5]; 96.8% in [6] (setting [16]); 102% in assay [6] (setting [17]). In addition, the viability is 96.7% (inactive) in [12] and 95.8% (inactive) in assay [13]. Further, in [2], the Her2 level is 120% (inactive). The differential viability (reversal) in [6] (H69AR cells + 2 uM doxorubicin) is 5.29% (inactive). The inhibition in assay [7] was 0.9% (inactive); in assay [8] it was 5.17% (inactive); in assay [14] it was 1.89% (inactive). Moreover, the growth inhibition in assay [9] is 4.22% (inactive); in assay [10], -10.6% (inactive). In addition, in assay [11], the viability increase was -1.73% (inactive). For the same compound, in assay [15], the RAM network inhibition is -0.33% (inactive).

Consider `COc1ccc(CCNC(=O)c2cnn3ccccc23)c(OC)c1OC`, for which the viability was 92.5% in [1]; 92.5% (inactive) in assay [3]; 78.8% (inactive) in [4]; 96.5% (inactive) in assay [5]; 97% in assay [6] (setting [16]); 96.5% in assay [6] (setting [17]). Also, the values for the viability in assay [12] and in assay [13] were 101% (inactive) and 87.8% (inactive), respectively. In addition, the Her2 level in assay [2] was 98.5% (inactive). Besides, the differential viability (reversal) in assay [6] (H69AR cells + 2 uM doxorubicin) is -0.525% (inactive). Besides, the inhibition is -5.6% (inactive) in assay [7], -2.67% (inactive) in assay [8] and 1.33% (inactive) in assay [14]. Moreover, the results for the growth inhibition in assay [9] and in [10] were -9.7% (inactive) and -2.3% (inactive), respectively. Besides, the viability increase in assay [11] was -1.15% (inactive). In [15], the RAM network inhibition is 3.06% (inactive).

On to `COc1ccc(C2C(C(=O)N3CCC(C)CC3)c3ccccc3C(=O)N2C)cc1` (stereo not given), for which the viability in assay [1] is 109%; in assay [3], 109% (inactive); in [4], 108% (inactive); in assay [5] it was 94.9% (inactive); in assay [6] (setting [16]), 96.1%; in assay [6] (setting [17]), 94.9%. Further, the figures for the viability in [12] and in assay [13] were 83.3% (inactive) and 82.9% (inactive), respectively. In addition, in assay [2], the Her2 level was 112% (inactive). In addition, the differential viability (reversal) in assay [6] (H69AR cells + 2 uM doxorubicin) was -1.18% (inactive). The inhibition in assay [7] is 1.23% (inactive); in assay [8] it was 9.84% (inactive); in assay [14], 2.41% (inactive). The growth inhibition is -17% (inactive) in assay [9] and -12% (inactive) in assay [10]. Also, in assay [11], the viability increase is -2.5% (inactive). Moreover, the RAM network inhibition in assay [15] was 7.41% (inactive).
